Measured values reported in PMC4336329 (PLoS ONE, 2015).
Among all 310,000 compounds or so, about 2,200 (0.71%) showed an effect of 50% or more. Effects have a minus sign here. Many of the other results were omitted from the sample, so strong results are more common in it than they were.

These molecules were tested against human ether-à-go-go-related gene (hERG) potassium channel (human, UniProt Q12809) (assay: primary screen, population patch clamp on CHO cells stably expressing hERG; higher = less effect of the substance).
Chain of human ether-à-go-go-related gene (hERG) potassium channel (Q12809 whole entry, looked up): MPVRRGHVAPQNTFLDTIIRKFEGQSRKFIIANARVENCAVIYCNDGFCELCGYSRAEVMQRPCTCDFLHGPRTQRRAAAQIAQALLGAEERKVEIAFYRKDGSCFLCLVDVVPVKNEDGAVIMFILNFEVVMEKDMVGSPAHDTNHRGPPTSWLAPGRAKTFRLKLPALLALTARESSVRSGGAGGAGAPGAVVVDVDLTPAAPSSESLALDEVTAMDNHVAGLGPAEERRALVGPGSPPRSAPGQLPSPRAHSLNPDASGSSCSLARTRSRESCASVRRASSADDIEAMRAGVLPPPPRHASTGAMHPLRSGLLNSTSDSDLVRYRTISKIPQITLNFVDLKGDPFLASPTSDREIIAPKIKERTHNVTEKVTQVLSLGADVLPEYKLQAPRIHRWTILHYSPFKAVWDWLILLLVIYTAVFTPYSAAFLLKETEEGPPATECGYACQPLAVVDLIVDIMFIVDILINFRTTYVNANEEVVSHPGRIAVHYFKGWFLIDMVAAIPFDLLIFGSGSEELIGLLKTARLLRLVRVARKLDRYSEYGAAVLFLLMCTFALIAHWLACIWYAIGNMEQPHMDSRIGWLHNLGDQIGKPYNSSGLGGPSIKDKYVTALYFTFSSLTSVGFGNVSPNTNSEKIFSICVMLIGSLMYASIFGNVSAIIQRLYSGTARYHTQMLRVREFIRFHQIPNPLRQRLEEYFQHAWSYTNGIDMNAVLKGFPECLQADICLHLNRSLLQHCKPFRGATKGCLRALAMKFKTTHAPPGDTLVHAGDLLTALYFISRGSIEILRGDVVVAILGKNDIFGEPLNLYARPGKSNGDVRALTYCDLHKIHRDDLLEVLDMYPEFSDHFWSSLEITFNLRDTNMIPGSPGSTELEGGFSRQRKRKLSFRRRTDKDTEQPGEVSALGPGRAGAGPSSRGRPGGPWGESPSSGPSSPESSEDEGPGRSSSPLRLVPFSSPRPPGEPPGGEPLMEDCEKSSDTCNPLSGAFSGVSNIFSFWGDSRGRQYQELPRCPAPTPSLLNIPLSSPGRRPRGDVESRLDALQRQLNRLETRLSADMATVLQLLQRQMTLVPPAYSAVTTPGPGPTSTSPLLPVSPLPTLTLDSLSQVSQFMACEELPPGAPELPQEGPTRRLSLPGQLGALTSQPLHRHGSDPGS

Row | Compound | hERG current change (%, negative = inhibition) at 1uM [%]
1 | CCc1cc2c(=O)c(-c3nc4ccccc4n3C)c(CCCC(=O)O)oc2cc1OC(=O)C(C)(C)C | 14.8
2 | COc1ccc(NC(=O)CN2CCN(CC(=O)Nc3ccc(OC)cc3)CC2)cc1 | -85.6
3 | CCCc1ccc(-c2cc(C(=O)NCCc3ccc(S(N)(=O)=O)cc3)c3ccccc3n2)cc1 | 16.3
4 | Brc1cc2c(cc1Br)OCCOCCOCCOCCO2 | -38.2
5 | COc1ccc(/C=C/C(=O)NC2CCN(Cc3ccccc3)CC2)cc1OC | 12
6 | N#Cc1ccccc1OCC(=O)OCC(=O)c1c[nH]c2ccccc12 | 7.92
7 | CC(OC(=O)C1CCCCC1)C(=O)Nc1ccc(S(N)(=O)=O)cc1 (stereo not drawn) | 9.37
8 | COc1ccc(N2C(=O)C3CCCN3C2c2ccc(F)cc2)cc1Cl (stereo not drawn) | 8.28
9 | Cc1ccccc1NC(=O)C1CCCN1C(=O)NC1CCCCC1 (stereo not drawn) | 17.4
10 | CC(CCc1ccccc1)N(C)CC(O)c1cccc([N+](=O)[O-])c1.Cl (stereo not drawn) | -56.8
11 | CCOc1ccc(C(=O)N2CCN(c3ccccc3)CC2)cc1OCC | 1.55
12 | c1cc2c(cc1C1CCCCC1)c1c3n2CCN=C3CCC1 | 11.4
13 | CCN1/C(=C\C=C\C2=[N+](CC)c3ccccc3C2(C)C)C(C)(C)c2ccccc21.[O-][Cl+3]([O-])([O-])[O-] | -86.1
14 | Cc1ccc(CNC(=O)CSc2nc3c(sc4ccccc43)c(=O)n2CCCN2CCCC2)cc1 | -57.9
15 | COc1ccc(NC(=O)c2ccc(S(=O)(=O)N3CCCC3)cc2)cc1OC | -102
16 | Cc1ccc(NC(=O)c2c3c(nc4ccccc24)CCC3)cc1 | 7.04
17 | Cc1cc(=O)c(C(=O)O)nn1-c1cccc(C(F)(F)F)c1 | -78.9
18 | CN(CC(=O)Nc1ccc(Cl)c(Cl)c1)C(=O)C1CCCC1 | 5.9
19 | CCOc1ccc(NC(=O)CC2C(=O)N(c3cccc(OC)c3)C(=O)N2CCOC)cc1 (stereo not drawn) | 3.67
20 | COCCNC(=O)NC(=O)COC(=O)C1(c2ccc(Cl)cc2)CC1 | 6.06
21 | Cc1cccc(C)c1NC(=O)CSc1nc2[nH]c(=O)cc(O)c2s1 | 4.15
22 | Cc1ccc(C)c(-n2c(C)nc3ccccc3c2=O)c1 | 13.2
23 | Cc1ccc2c(CC(=O)NCC3(N4CCOCC4)CCCCC3)coc2c1C | -5.15

Row | Compound | hERG current change (%, negative = inhibition) at 1uM [%]
24 | Cc1ccc(S(=O)(=O)c2ccc(Cl)cc2)cc1S(=O)(=O)N1CCOCC1 | 3.5
25 | O=C(CCc1ccccc1)Nc1ccnn1C1CCN(C/C=C/c2ccccc2)CC1 | -24.2
26 | O=C1CCN(Cc2ccccc2)CCN1[C@H](CSc1ccccc1)c1ccccc1 | 2.25
27 | COc1ccc(C[C@H]2CN3C(=NC[C@@H]3C(C)C)N2C[C@H](C)NC(=O)c2ccc(C)c(Br)c2)cc1 | -41.9
28 | Nc1c(-c2ccccc2)nc(Cl)nc1-c1ccccc1 | 13.2
29 | CCC(C)Nc1nc(-c2ccccn2)nc2ccccc12 (stereo not drawn) | -11.6
30 | Cc1sc2ncnc(NCC3(N4CCOCC4)CCCCC3)c2c1C | -23
31 | COc1ccc(CCN(C)C/C=C/c2ccccc2[N+](=O)[O-])cc1OC | -54.3
32 | COc1cc(C(=O)OCC(=O)N2CCC(Cc3ccccc3)CC2)cc(OC)c1OC | 13.4
33 | COc1ccc(C(CNC(=O)COc2ccccc2)N2CCCCC2)cc1 (stereo not drawn) | -4.21
34 | NC(=O)CSc1nc2ccccc2c(=O)n1Cc1ccco1 | -15.1
35 | Cc1sc2nc(CSc3ccccc3)nc(NCCN(C)C)c2c1C | -50.1
36 | O=C(CSc1nnc(-c2ccccc2Br)o1)Nc1nncs1 | -63.5
37 | COc1cccc(CNC(=O)c2cc(C3CC3)nc3c2cnn3C(C)C)c1 | -0.644
38 | c1cnc2ccc(C(c3nnnn3C3CCCCC3)N3CCN4CCCC4C3)cc2c1 (stereo not drawn) | -96.9
39 | Cc1ccc(Cn2c(=N)c(S(=O)(=O)c3ccc(C)cc3)cc3c(=O)n4ccccc4nc32)cc1 | 6.66
40 | CN(C)CCNC(=O)/C(=C/c1ccc(-c2cccc([N+](=O)[O-])c2)o1)NC(=O)c1ccccc1 | -37.2
41 | COc1ccc(N=C2SC(C(=O)O)CC(=O)N2Cc2ccc(OC)c(OC)c2)cc1 (stereo not drawn) | 10.8
42 | CC(C)Oc1ccc(CNC(=O)C2CCN(C(=O)N3CCOc4ccccc43)CC2)cc1 | 6.25
43 | Br.CCn1c2c(c(=N)c3c1CCC3)CCCC2 | 4.22
44 | O=C(COC(=O)Cc1ccsc1)Nc1cccc(Cl)c1 | 0.601
45 | O=C(Nc1cnccn1)C1c2ccccc2Oc2ccccc21 | 0.161
46 | COC(=O)c1[nH]c2ccccc2c1NC(=O)C(C)N1CC(C)OC(C)C1 (stereo not drawn) | 10.2

Row | Compound | hERG current change (%, negative = inhibition) at 1uM [%]
47 | CCNC(=O)NC(=O)COC(=O)CNC(=O)COc1ccccc1 | 14.5
48 | CCC(C)[C@H](NC(=O)C1CC(=O)N(c2ccc3c(c2)OCO3)C1)C(=O)NC1CCCCC1 (stereo partly drawn) | 29.5
49 | CCc1ccccc1NC(=O)/C(=C/c1ccccc1)c1ccccc1 | -4.2
50 | O=C(CCCNC(=O)/C(=C/c1ccc(Br)cc1)NC(=O)c1ccccc1)OCc1ccccc1 | -2.58
51 | Cn1c(=NC(=O)C2CC2)sc2cccc(F)c21 | 1.19
52 | [Cl-].[NH3+]CCCn1c(C(=O)c2ccc(Cl)cc2)c2ccc(C(F)(F)F)cc2[n+]1[O-] | -80.9
53 | Cc1nnc(NC(=O)CSc2ccc(-c3ccc(Cl)cc3)nn2)s1 | 12.4
54 | Cn1c(SCc2ccc(C#N)cc2)nnc1-c1ccncc1 | 6.61
55 | CCN(CC)c1ccc(/C=N/N2CCN(Cc3ccccc3)CC2)c(O)c1 | -0.743
56 | Cc1cc(N2CCN(S(=O)(=O)c3ccc(Cl)cc3)CC2)c2ccccc2n1 | -80.8
57 | N=c1c(C(=O)NCc2ccc3c(c2)OCO3)cc2c(=O)n3ccccc3nc2n1Cc1cccnc1 | -51.5
58 | OCCCn1c(C2CCCN2c2nc(-c3ccc(F)cc3)cs2)nc2cc(C(F)(F)F)ccc21 (stereo not drawn) | 2.52
59 | Cc1c(C(=O)N2CCN(CCc3ccccc3)CC2)oc2ccccc12 | -36
60 | CN1CCN(CC(O)COC(c2ccc(Cl)cc2)c2ccc(Cl)cc2)CC1.Cl (stereo not drawn) | -47.8
61 | COc1cnn(Cc2ccccc2)c(=O)c1SCc1ccccc1 | -2
62 | COc1ccc(NC(=O)NC2(C(=O)N3CCCC(C)C3)CCCCC2)cc1 (stereo not drawn) | 14.1
63 | CC(=O)Nc1ccc(C(=O)Nc2nc(-c3cc(C)n(Cc4ccccc4)c3C)cs2)cc1 | 11.3
64 | CCOc1ccc(S(=O)(=O)NCCCN2CCOCC2)cc1 | 9.88
65 | Cc1ccc(-c2nc(Nc3cccc(C)c3)sc2CC(=O)O)cc1 | 9.35
66 | CSc1nnc2c3ccccc3n(Cc3ccccc3)c2n1 | 19.2
67 | Clc1ccc2nc(C3CCN(Cc4nnnn4C4CCCCC4)CC3)[nH]c2c1 | -16.2
68 | COc1cccc(N2CCN(CC(=O)Nc3ccc(SC(F)F)cc3)CC2)c1 | -27.7
69 | O=C(CCc1nnc(-c2ccccc2)o1)NCc1cc(F)ccc1F | 0.576

Row | Compound | hERG current change (%, negative = inhibition) at 1uM [%]
70 | COC(=O)c1ccsc1NC(=O)CN1CCN(Cc2ccc3c(c2)OCO3)CC1 | -59.7
71 | Cc1cc(C)cc(NC(=O)Cn2nnc(C(=O)NCc3ccccc3Cl)c2N)c1 | 13.6
72 | Cc1cc(Cl)ccc1OCC(=O)NNC(=O)CCOc1ccccc1 | -0.757
73 | O=C(NC1CC1)c1ccc(F)cc1Cl | 14.2
74 | Fc1ccc(C(c2nnnn2Cc2cccs2)N2CCN(C3CCCCC3)CC2)cc1 (stereo not drawn) | -46.6
75 | CC1CCCN(CC(O)COc2ccc(-c3ccccc3)cc2)C1 (stereo not drawn) | -57.8
76 | Cc1cc(C(C)(C)CC(C)(C)C)ccc1OCCOCC[N+](C)(C)Cc1ccccc1.[Cl-] | -62
77 | Cc1ccc(-c2cc(C(=O)N3CCCCCC3)no2)cc1 | 10
78 | O=C(Cc1ccccc1)NC1CCN(C(=O)NCc2ccccc2)CC1 | -8.61
79 | CC(C)Cn1c(N2CCN(C(=O)c3cccs3)CC2)nc2ccccc21 | -74.7
80 | Cc1ccc(NS(=O)(=O)c2ccccc2Cl)c2c1CC(C)(C)O2 | 6.77
81 | COc1ccc(CCNC(=O)c2cc3c(=O)n4ccccc4nc3n(CCCN3CCOCC3)c2=N)cc1OC | -39.4
82 | Cc1ccc(C(=O)COC(=O)CCC(=O)Nc2ccccc2Cl)cc1[N+](=O)[O-] | 8.32
83 | Cc1ccc(OCCNC(=O)CNC(=O)c2ccc(C)c(C)c2)cc1 | 4.24
84 | O=C(Nc1ccnn1C1CCN(C2CCCC2)CC1)c1ccccc1Cl | 6.27
85 | CCOC(=O)C(O)(CC(=O)Nc1ccc(Cl)cc1Cl)C(F)(F)F (stereo not drawn) | 6.91
86 | CCN(CC)S(=O)(=O)c1ccc(NC(=O)COC(=O)c2c[nH]c(=O)[nH]c2=O)cc1 | 11.1
87 | CCCCNC(=O)C1CCCN(S(=O)(=O)c2ccc(S(=O)(=O)NCC(C)C)cc2)C1 (stereo not drawn) | -3.36
88 | Cc1csc(NC(=O)CSc2nnc(C)n2Cc2ccco2)n1 | 7.95
89 | C=CCn1c(=N)c(C(=O)NCCCOC)cc2c(=O)n3cc(C)ccc3nc21 | -41.9
90 | Fc1ccc2[nH]c3c(NCCN4CCOCC4)ncnc3c2c1 | 8.84
